The sample as a whole holds a higher share of hits than the screen did.
AMPAR-TARP mod: GluA2-stargazin AMPA receptor complex modulation. 40,000 tested, 3.5% active. calls only at 30 µM. HEK293 GluA2+stargazin, membrane potential dye (FDSS), glutamate EC50; hits were called plate by plate, in both directions. O88602+P19491;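 active = any of four per-well response measures lying three or more SD from its plate-wide compound average, in either direction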
GIRK2 activator: Activates human GIRK2-containing potassium channels; P48051; HEK293 GIRK2/NPY4 cells, thallium flux fluorescence; activation (% efficacy), % for hits at 37.5 µM; 34,000 tested, under 10 active;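 active = primary screen hit, no activity in plain HEK293 cells, and in GIRK2-only cells above 5% efficacy rising with concentration; inactive = the rest, including fluorescent compounds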;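 note: efficacy is normalized control-subtracted fluorescence 15 s after thallium addition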
Active calls of the source: *; i = inactive; . = no result shown; + = active, no number.

SMILES	AMPAR-TARP mod	GIRK2 activator
COc1ccc(CCn2c(C)nc3c(c(=O)c4ccccc4n3C)c2=O)cc1OC	i	.
CCOC(=O)C(C)Sc1ccnc2c1c(=O)n(C)c(=O)n2C (centres undefined)	i	i
O=C(CC1CCCCN1S(=O)(=O)c1ccccc1)NCc1cccs1 (centres undefined)	i	.
COC(=O)c1ccccc1NC1=C/C(=N/S(=O)(=O)c2ccc(F)cc2)c2ccccc2C1=O	+	.
CC(C(=O)Nc1ccc(F)c(F)c1F)N1C(=O)c2ccccc2S1(=O)=O (centres undefined)	i	.
COc1ccc(S(=O)(=O)CC(=O)Nc2ccccc2Oc2ccccc2)cc1	+	i
Cc1ccc(S(=O)(=O)CCCC(=O)Nc2nnc(Cc3cccs3)o2)cc1	.	i
O=C(NCCOc1ccc2nnc(-c3ccccc3)n2n1)Nc1ccccc1	i	i
Cc1cccn2c(=O)c(C(=O)NCCCN3CCOCC3)c(O)nc12	+	i
COc1cc(S(=O)(=O)Nc2cc(Cl)ccc2O)ccc1Cl	+	i
COC(=O)c1scc(-c2ccccc2)c1S(=O)(=O)N1CCCC1	i	.
Cn1c(C(F)(F)F)nn(CCNC(=O)COc2ccccc2)c1=O	i	i
Cc1nc2ccccn2c1C(=O)NCC1CCN(S(=O)(=O)C2CC2)CC1	i	i
CC1CC(C)CN(Cc2nc3c(c(=O)n(C)c(=O)n3C)n2CC(=O)C(C)(C)C)C1 (centres undefined)	+	i
COc1ccc(OC)c(S(=O)(=O)Nc2ccc(N3CCCC3=O)c(C)c2)c1	i	i
CC(NC(=O)c1ccc(S(=O)(=O)N2CCOCC2)o1)c1ccccc1 (centres undefined)	i	i
CCn1nnc2c(N3CCN(C(=O)NCc4ccc(F)cc4)CC3)ncnc21	.	i
CCOc1ccccc1C(=O)N1CCN(c2ncnc3c2nnn3-c2ccc(F)cc2)CC1	i	i
O=C(Cn1c(=O)n(C2CC2)c(=O)c2nscc21)Nc1ccc2c(c1)OCCO2	i	i
CCCCn1c(=O)c2c(nc3n2CC(C)CN3c2ccccc2OC)n(C)c1=O (centres undefined)	i	.
COc1ccc(CNC(=O)Cn2c(=O)n(CCCCC(=O)NCC(C)C)c(=O)c3ccccc32)cc1	i	.
Cc1ccc(C(CNC(=O)c2ccccc2C)N2CCOCC2)cc1 (centres undefined)	+	i
CCOc1ccccc1C(=O)NCC1CCN(c2ncccn2)CC1	+	i
COCCN(CCOC)S(=O)(=O)CCNC(=O)c1ccccc1	i	.
COc1ccc(OC)c(S(=O)(=O)NCC(c2ccco2)N(C)C)c1 (centres undefined)	i	.
SMILES	AMPAR-TARP mod	GIRK2 activator
COCCCNC(=O)c1nn(-c2ccc(F)cc2)cc1OC	i	i
Cn1c(=O)c2cc(C(=O)N3CCCC3)sc2n(C)c1=O	+	i
C=CCCC(=O)NCC#CCN1CCc2ccccc2C1	i	i
O=C(NCCCn1cccc1)c1c(F)cccc1F	+	i
COc1ccc(S(=O)(=O)N2CCCCC2CC(=O)NCCCc2ccccc2)cc1 (centres undefined)	i	.
CCc1nc(SCC(=O)N(CC)CC)c(C#N)c2c1CCCC2	+	.
O=C(CSc1ccc(F)cc1)N(CCCn1ccnc1)c1nc2c(F)cccc2s1	i	i
Cc1cc(NC(=O)c2ccccc2)n(C2CCS(=O)(=O)C2)n1 (centres undefined)	i	i
O=C(CSc1nc(=O)n(CCCO)c2c1CCC2)Nc1nccs1	i	i
O=C(Nc1ccc(Br)cc1F)c1ccc(=O)n(Cc2cccc([N+](=O)[O-])c2)c1	i	i
Cc1ccc(C)c(NC(=O)C(=O)NCC(c2cccc3ccccc23)N(C)C)c1 (centres undefined)	.	i
COc1ccc(OC)c(-n2c(C)cn3c4c(=O)n(CC(C)=O)c(=O)n(C)c4nc23)c1	i	.
CCOc1ccc(C(=O)NC(C)C(c2cccs2)N2CCOCC2)cc1 (centres undefined)	i	.
Cc1ccc(OCC(=O)NCC(c2cccc3ccccc23)N2CCOCC2)cc1 (centres undefined)	i	i
CCSc1nnc(NC(=O)Cn2nc(-c3ccncc3)ccc2=O)s1	i	i
O=C(Nc1cccc(-c2cnc3n2CCC3)c1)c1cc2ccccc2oc1=O	+	i
Cc1ccc(OCC(O)Cn2c(N3CCCCC3)nc3c2c(=O)n(C)c(=O)n3C)cc1 (centres undefined)	i	.
CCCCC1CCC(C(=O)Nn2cnc3c(cnn3C(C)(C)C)c2=O)CC1 (centres undefined)	i	.
COc1cccc(NC(=O)Cn2nc3c(=O)n(-c4ccc(Br)cc4)ccn3c2=O)c1	i	i
COc1ccc(OC)c(S(=O)(=O)Nc2ccc3c(c2)N(S(=O)(=O)c2ccccc2)CCC3)c1	+	.
Cc1ccc(NC(=O)Cn2nc(C(=O)N3CCN(C)CC3)cc2C)cc1	i	i
Cn1cccc1C(CNC(=O)c1ccc(F)cc1)N1CCOCC1 (centres undefined)	+	i
CCOc1ccc2ccccc2c1C(=O)NCC(c1ccc(F)cc1)N1CCOCC1 (centres undefined)	+	.
COc1ccc(C(=O)Nc2sc3c(c2-c2nc4ccccc4s2)CCN(C(C)C)C3)cc1OC	+	.
COC(=O)C1=C(C)N(C)C(=O)NC1c1ccc(OCc2ccccc2)cc1 (centres undefined)	i	.
SMILES	AMPAR-TARP mod	GIRK2 activator
COC(=O)COc1ccc2c(c1)O/C(=C\c1cccs1)C2=O	+	.
CN(C)C(CNC(=O)c1c(F)cccc1F)c1cccc2ccccc12 (centres undefined)	+	.
O=C(CCCn1c(SCc2cccc([N+](=O)[O-])c2)nc2ccccc2c1=O)N1CCCC1	+	i
CN1CC(c2nc3ccccc3n2Cc2ccccc2F)CC1=O (centres undefined)	i	.
O=C(c1ccc(Cl)c(S(=O)(=O)N2CCOCC2)c1)N1CCc2ccccc21	+	.
CCc1ccc(S(=O)(=O)NCC2CCN(C3CCCC3)CC2)cc1	i	.
COc1cccc(C(CNS(=O)(=O)c2ccc(F)cc2C)N2CCOCC2)c1 (centres undefined)	i	i
COc1ccc(NC(=O)C(=O)c2cn(CC(=O)N3CCOCC3)c3ccccc23)cc1	i	.
COc1ccc(SCC(=O)Nc2cccc3c2C(=O)NC3=O)cc1	i	.
CC1Cc2cc(-c3cc(CC(=O)NC4CCCC4)no3)ccc2O1 (centres undefined)	+	i
Cn1c(=O)c2cc(C(=O)Nc3ccc(Oc4ccccc4)cc3)sc2n(C)c1=O	i	i
COc1ccc(CNC(=O)Cn2nc3c(c2NC(=O)c2ccc(C)c(C)c2)CSC3)cc1	i	i
O=C(CCc1csc(NC(=O)c2ccc[nH]c2=O)n1)NCc1ccc(F)cc1	+	i
COCCn1c(=O)c2c(nc(-n3nc(C)cc3C)n2Cc2ccc(F)cc2)n(C)c1=O	+	i
CCCS(=O)(=O)N1CCN(c2ccc3nnc(C4CC4)n3n2)CC1	i	i
COCCn1c(=O)c2c(nc3n(-c4ccccc4C)c(-c4ccccc4)cn23)n(C)c1=O	i	.
O=C(CSc1cc(N2CCOCC2)ncn1)Nc1ccc2c(c1)OCCO2	i	i
